Activity calls are given as the source filed them. The rule behind the calls is not given here.

The target of this assay is Pantothenate synthetase (Mycobacterium tuberculosis (strain ATCC 25618 / H37Rv)) (UniProt P9WIL5). The experiment in a line: Coupled enzyme confirmation of inhibitors against recombinant Mtb PanC (AID 375).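 Note: 0% = full reaction with vehicle and 100% = no enzyme background.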 The following applies: coupled enzyme assay; at 10 µM, stronger effect = higher value.
Chain of Pantothenate synthetase (Mycobacterium tuberculosis (strain ATCC 25618 / H37Rv)) (P9WIL5 whole entry, looked up): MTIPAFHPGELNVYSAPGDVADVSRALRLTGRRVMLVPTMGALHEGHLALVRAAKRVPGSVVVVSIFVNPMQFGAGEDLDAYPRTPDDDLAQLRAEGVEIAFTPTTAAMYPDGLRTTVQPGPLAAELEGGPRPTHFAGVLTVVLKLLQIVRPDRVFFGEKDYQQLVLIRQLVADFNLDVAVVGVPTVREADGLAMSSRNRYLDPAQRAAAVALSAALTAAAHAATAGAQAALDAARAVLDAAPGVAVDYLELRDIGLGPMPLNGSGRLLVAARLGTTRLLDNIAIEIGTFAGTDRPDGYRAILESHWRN
For `O=C(NCc1cccnc1)C1CCCN(S(=O)(=O)c2ccc(Cl)cc2)C1` (stereo not given), the inhibition was 2% (inactive).

In the case of `CCCn1c(SCC(=O)NCCc2ccccc2)nnc1-c1ccccn1`, the inhibition is 6% (inactive).

For `O=C(CSc1nnc(-c2ccc(Br)o2)n1Cc1ccccc1)c1ccccc1F`, the inhibition is 2% (inactive).

For the compound `Clc1ccc(CSc2nnc(Cn3cnc4ccccc43)o2)cc1`, the inhibition is 0% (inactive).

With `O=C(O)c1ccccc1S`, the inhibition was 0% (inactive).

For the compound `C=CCn1c(SCC(=O)Nc2ccccc2OC)nnc1-c1ccccn1`, the inhibition was 3% (inactive).

As for `COc1ccc(OC)c(C2=Nn3c(nnc3C3CCCCC3)SC2)c1`, the inhibition is 0% (inactive).

As for `COc1cccc(C2C(C(=O)c3cc4ccccc4o3)=C(O)C(=O)N2CCN(C)C)c1OC` (stereo not given), the inhibition was 1% (inactive).

Turning to `Clc1ccc(Cl)c(-c2nn3c(COc4ccccc4)nnc3s2)c1`, the inhibition is 4% (inactive).

For the compound `Cc1cc(Cl)c(S(=O)(=O)NC2CCCCC2)cc1OCC(=O)Nc1nncs1`, the inhibition is 3% (inactive).

In the case of `COc1cc(C(=O)OCC(=O)N(C)Cc2ccccc2)cc(OC)c1OC`, the inhibition was 0% (inactive).

As to `COC(=O)c1ccccc1NC(=O)N1CCCC1`, the inhibition is 0% (inactive).

`O=C(Nc1nc2c(s1)CCc1ccccc1-2)c1cccs1`: the inhibition is 8% (inactive).

Consider `O=C(C1CCN(c2nnc(-n3cccc3)s2)CC1)N1CCOCC1`, for which the inhibition is 0% (inactive).

In the case of `Cc1ccc2[nH]c3c(=O)n(CCCN4CCN(C)CC4)cnc3c2c1`, the inhibition was 4% (inactive).

As for `CC(=O)N1CCN(S(=O)(=O)c2ccc(S(=O)(=O)NC3CC3)cc2)CC1`, the inhibition is 3% (inactive).

`COc1ccc(Cl)c(NCCC(=O)O)c1`: the inhibition is 0% (inactive).

`O=S(=O)(c1cccs1)N1CCN(Cc2nc3ccccc3s2)CC1`: the inhibition was 0% (inactive).

For the compound `O=C(Nc1ccc(CN2CCOCC2)cc1)c1cc2ccccn2n1`, the inhibition was 0% (inactive).

Regarding `CCOC(=O)C(NC(=O)Nc1ccccc1)(OCC)C(F)(F)F` (stereo not given), the inhibition was 0% (inactive).

Regarding `CCCC(=O)O[C@]1(C(=O)CCl)[C@@H](C)C[C@H]2[C@@H]3CCC4=CC(=O)C=C[C@]4(C)[C@@]3(F)C(=O)C[C@@]21C`, the inhibition was 0% (inactive).

Turning to `CCCNc1nc(N2CCOCC2)nc(N2CCOCC2)n1`, the inhibition is 0% (inactive).

Turning to `CCOC(=O)c1cc2c(=O)n3ccccc3nc2n(CCCOC)c1=NC(C)=O`, the inhibition is 1% (inactive).

With `COc1cccc(-n2nnnc2SCC(=O)NCc2ccco2)c1`, the inhibition is 0% (inactive).

For the compound `COc1ccc(C)cc1-n1nnnc1SCC(=O)NC(=O)NCc1ccco1`, the inhibition was 11% (inactive).

In the case of `COc1ccc2c(c1)c1c(n2C(C)=O)C(OC(C)=O)=NCC1`, the inhibition was 0% (inactive).

Turning to `CN1CC=C2C(C#N)=C(N)C(C#N)(C#N)C(Cc3ccccc3)C2C1` (stereo not given), the inhibition is 0% (inactive).

In the case of `CC(=O)N1CCc2cc(S(=O)(=O)NC(C(=O)NCc3ccccc3)C(C)C)ccc21` (stereo not given), the inhibition is 3% (inactive).

Take `CCCCNC(=O)OCCNC(=O)NC`: the inhibition was 0% (inactive).

As for `CC(=O)N1CCC2(CC1)CC(=O)c1cc(OCC(=O)NCc3ccco3)ccc1O2`, the inhibition was 3% (inactive).

`COc1ccc(NC(=O)CSc2ccccn2)cc1OC`: the inhibition was 0% (inactive).

For `CSc1ncc(Cl)c(C(=O)Nc2ccc(S(=O)(=O)N3CCOCC3)cc2)n1`, the inhibition is 0% (inactive).

With `O=C(CSc1nc2c(sc3ccccc32)c(=O)n1Cc1ccco1)NCC1CCCO1` (stereo not given), the inhibition was 2% (inactive).

For the compound `CCOC(=O)CSc1nnc(-c2ccccc2OC)o1`, the inhibition is 0% (inactive).

Turning to `O=C(COC(=O)C12CC3CC(CC(C3)C1)C2)NCc1ccco1`, the inhibition is 0% (inactive).

On to `N#CC1=C(N)OC(c2ccccc2)=C(C#N)C1c1ccc2c(c1)OCO2` (stereo not given), for which the inhibition is 0% (inactive).

With `COC(=O)c1ccnc(/C=N/O)c1`, the inhibition was 6% (inactive).

Turning to `Cc1cc2c(c(=O)n1CCc1ccccc1)C(C(C)C)C(C#N)=C(N)O2` (stereo not given), the inhibition is 5% (inactive).

Turning to `Cc1ccc(S(=O)(=O)Cc2ccc(C(=O)NCCCN3CCN(C)CC3)o2)cc1`, the inhibition was 1% (inactive).

`Cc1ccc(-c2nc(N)n(C(=O)c3cccnc3)n2)cc1`: the inhibition is 0% (inactive).

A word on the inhibition: it is the share of the control response that was lost under treatment.

Source of the values: PubChem BioAssay.
